Measured values: PubChem BioAssay AID1159580 (chemical genetic matrix, 2015)
About 2,000 (36%) of roughly 5,500 compounds were called active. Another 18% or so got no clear call; they are omitted. Cut-off read from the data, not from the text of the source: active = normalized growth mostly below about 0.91 (no sharp cut-off); inconclusive = no clear call, values can overlap the other calls; inactive = mostly above about 0.92. The list shows a part of the results.

Experiment: chemical genetic growth profiling, strain panel (AID 1159580);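 note: tested at 20 µM; growth read once vehicle control cultures reached saturation at 30 °C; 1 = growth at the plate median or of vehicle wells; lower values mean less growth of the strain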
Details: growth OD

Measured: normalized growth

c1ccc2[nH]c(-c3cscn3)nc2c1
inactive: S. cerevisiae deletion strains, locus YKL068W, stronger effect = lower value 1 | S. cerevisiae deletion strains, locus YKL085W, strain MDH1 (second series), stronger effect = lower value 0.996 | S. cerevisiae deletion strains, locus YKL085W, strain MDH1, stronger effect = lower value 0.996 | S. cerevisiae deletion strains, locus YKL160W, strain elf1, stronger effect = lower value 1.01 | S. cerevisiae deletion strains, locus YKL190W, strain CNB1, stronger effect = lower value 0.993 | S. cerevisiae deletion strains, locus YKR001C, strain vps1, stronger effect = lower value 0.976 | S. cerevisiae deletion strains, locus YKR026C, strain gcn3, stronger effect = lower value 1.02 | S. cerevisiae deletion strains, locus YKR091W, strain srl3, stronger effect = lower value 1.01 | S. cerevisiae deletion strains, locus YLL001W, strain dnm1, stronger effect = lower value 1 | S. cerevisiae deletion strains, locus YLL026W, stronger effect = lower value 1.01 | S. cerevisiae deletion strains, locus YLL041C, strain sdh2, stronger effect = lower value 1.02 | S. cerevisiae deletion strains, locus YLR027C, strain aat2, stronger effect = lower value 1.01 | S. cerevisiae deletion strains, locus YLR039C, strain RIC1, stronger effect = lower value 0.963 | S. cerevisiae deletion strains, locus YLR058C, strain SHM2, stronger effect = lower value 0.997 | S. cerevisiae deletion strains, locus YLR102C, strain apc9, stronger effect = lower value 1.01 | S. cerevisiae deletion strains, locus YLR113W, strain HOG1, stronger effect = lower value 0.985 | S. cerevisiae deletion strains, locus YLR221C, strain rsa3, stronger effect = lower value 0.97 | S. cerevisiae deletion strains, locus YLR258W, strain gsy2, stronger effect = lower value 0.968 | S. cerevisiae deletion strains, locus YLR262C, strain YPT6 (second series), stronger effect = lower value 0.95 | S. cerevisiae deletion strains, locus YLR262C, strain YPT6, stronger effect = lower value 0.968 | S. cerevisiae deletion strains, locus YLR268W, strain sec22, stronger effect = lower value 0.945 | S. cerevisiae deletion strains, locus YLR320W, strain mms22, stronger effect = lower value 0.899 | S. cerevisiae deletion strains, locus YLR330W, strain CHS5, stronger effect = lower value 0.995 | S. cerevisiae deletion strains, locus YLR342W, strain FKS1 (second series), stronger effect = lower value 1.01 | S. cerevisiae deletion strains, locus YLR342W, strain FKS1, stronger effect = lower value 1 | S. cerevisiae deletion strains, locus YLR357W, strain rsc2, stronger effect = lower value 0.984 | S. cerevisiae deletion strains, locus YLR370C, strain arc18, stronger effect = lower value 0.975 | S. cerevisiae deletion strains, locus YLR371W, strain rom2, stronger effect = lower value 1.02 | S. cerevisiae deletion strains, locus YLR384C, strain iki3, stronger effect = lower value 1.01 | S. cerevisiae deletion strains, locus YLR418C, strain cdc73, stronger effect = lower value 0.979 | S. cerevisiae deletion strains, locus YML016C, strain PPZ1, stronger effect = lower value 0.997 | S. cerevisiae deletion strains, locus YML032C, strain rad52, stronger effect = lower value 0.979 | S. cerevisiae deletion strains, locus YML120C, strain ndi1, stronger effect = lower value 1 | S. cerevisiae deletion strains, locus YMR058W, strain fet3, stronger effect = lower value 0.993 | S. cerevisiae deletion strains, locus YMR078C, strain ctf18, stronger effect = lower value 1 | S. cerevisiae deletion strains, locus YMR125W, strain sto1, stronger effect = lower value 1.04 | S. cerevisiae deletion strains, locus YMR129W, stronger effect = lower value 1.01 | S. cerevisiae deletion strains, locus YMR205C, strain PFK2, stronger effect = lower value 0.982 | S. cerevisiae deletion strains, locus YMR223W, strain ubp8, stronger effect = lower value 1.02 | S. cerevisiae deletion strains, locus YMR231W, strain pep5, stronger effect = lower value 1.02 | S. cerevisiae deletion strains, locus YMR263W, strain SAP30, stronger effect = lower value 0.973 | S. cerevisiae deletion strains, locus YMR307W, strain GAS1, stronger effect = lower value 0.928 | S. cerevisiae deletion strains, locus YNL067W, strain RPL9B, stronger effect = lower value 0.961 | S. cerevisiae deletion strains, locus YNL071W, strain lat1, stronger effect = lower value 0.954 | S. cerevisiae deletion strains, locus YNL128W, strain TEP1, stronger effect = lower value 1.01 | S. cerevisiae deletion strains, locus YNL183C, strain NPR1, stronger effect = lower value 0.927 | S. cerevisiae deletion strains, locus YNL209W, strain ssb2, stronger effect = lower value 0.984 | S. cerevisiae deletion strains, locus YNL233W, strain BNI4, stronger effect = lower value 0.958 | S. cerevisiae deletion strains, locus YNL248C, strain rpa49, stronger effect = lower value 1.01 | S. cerevisiae deletion strains, locus YNL250W, strain rad50, stronger effect = lower value 1.04 | S. cerevisiae deletion strains, locus YNL271C, strain bni1, stronger effect = lower value 1 | S. cerevisiae deletion strains, locus YNL298W, strain CLA4, stronger effect = lower value 1.01 | S. cerevisiae deletion strains, locus YNL307C, strain MCK1, stronger effect = lower value 1 | S. cerevisiae deletion strains, locus YNL322C, strain KRE1 (second series), stronger effect = lower value 0.991 | S. cerevisiae deletion strains, locus YNL322C, strain KRE1, stronger effect = lower value 0.987 | S. cerevisiae deletion strains, locus YNR049C, strain mso1, stronger effect = lower value 1.01 | S. cerevisiae deletion strains, locus YNR052C, strain pop2, stronger effect = lower value 0.983 | S. cerevisiae deletion strains, locus YOL012C, strain htz1 2.38 | S. cerevisiae deletion strains, locus YOL147C, strain pex11, stronger effect = lower value 1.01 | S. cerevisiae deletion strains, locus YOR001W, strain rrp6, stronger effect = lower value 1 | S. cerevisiae deletion strains, locus YOR061W, strain CKA2, stronger effect = lower value 0.996 | S. cerevisiae deletion strains, locus YOR069W, strain VPS5, stronger effect = lower value 1 | S. cerevisiae deletion strains, locus YOR070C, strain gyp1, stronger effect = lower value 0.991 | S. cerevisiae deletion strains, locus YOR080W, strain dia2, stronger effect = lower value 1.01 | S. cerevisiae deletion strains, locus YOR083W, strain WHI5, stronger effect = lower value 0.977 | S. cerevisiae deletion strains, locus YOR106W, strain vam3, stronger effect = lower value 1.03 | S. cerevisiae deletion strains, locus YOR136W, strain idh2, stronger effect = lower value 0.995 | S. cerevisiae deletion strains, locus YOR144C, strain elg1, stronger effect = lower value 1.02 | S. cerevisiae deletion strains, locus YOR184W, strain ser1, stronger effect = lower value 0.932 | S. cerevisiae deletion strains, locus YOR231W, strain MKK1, stronger effect = lower value 1 | S. cerevisiae deletion strains, locus YOR265W, strain rbl2, stronger effect = lower value 0.997 | S. cerevisiae deletion strains, locus YOR270C, strain vph1, stronger effect = lower value 0.961 | S. cerevisiae deletion strains, locus YOR290C, strain snf2, stronger effect = lower value 0.944 | S. cerevisiae deletion strains, locus YOR316C, strain cot1, stronger effect = lower value 0.998 | S. cerevisiae deletion strains, locus YPL051W, strain arl3, stronger effect = lower value 0.991 | S. cerevisiae deletion strains, locus YPL078C, strain atp4, stronger effect = lower value 0.995 | S. cerevisiae deletion strains, locus YPL106C, strain sse1, stronger effect = lower value 1.08 | S. cerevisiae deletion strains, locus YPL240C, strain hsp82, stronger effect = lower value 0.997 | S. cerevisiae deletion strains, locus YPL256C, strain CLN2, stronger effect = lower value 0.957 | S. cerevisiae deletion strains, locus YPR119W, strain clb2, stronger effect = lower value 1.01 | S. cerevisiae deletion strains, locus YPR141C, strain kar3, stronger effect = lower value 1.01 | S. cerevisiae deletion strains, locus YPR163C, strain tif3, stronger effect = lower value 1 | S. cerevisiae deletion strains, locus YPR167C, strain met16, stronger effect = lower value 1 | S. cerevisiae deletion strains, strain wtn01, stronger effect = lower value 0.977 | S. cerevisiae strains, strain wild type, stronger effect = lower value 0.995
active: S. cerevisiae deletion strains, locus YML124C, strain tub3, stronger effect = lower value 0.636 | S. cerevisiae deletion strains, locus YNL153C, strain GIM3, stronger effect = lower value 0.0845 | S. cerevisiae deletion strains, locus YPL241C, strain CIN2, stronger effect = lower value 0.0871
